# ± gives the standard deviation.
# Tested on: MILI (PIWIL2) piRISC loaded with piRNA #1 (26 nt)
# Experiment: pre-steady-state target cleavage rate (min^-1); guide: piRNA #1 5'p-UGAGGUAGUAGGUUGUAUAGUAUCCA; higher = faster piRNA-guided slicing of the target
# Settings: auxiliary factor: 500 nM mouse GTSF1
# In short: (§1)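 With or without 500 nM GTSF1 partner protein, 1 nM active affinity-purified piRISC carrying one synthetic guide was mixed with 0.1 nM transcribed, DNA-blocked target RNA library in HEPES–potassium acetate buffer at 33 °C for 0–8 or 0–960 min. Uncleaved targets were sequenced and normalised to depth and to weakly complementary targets, three trials were pooled, and k3 was capped at 0.0001 min^-1. The pre-steady-state cleavage rate came from a burst-and-steady-state fit.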
row,Sequence,pre-steady-state target cleavage rate
1,GGAGACCUUACUAUACCACCUACUACCUCA,0.109 ± 0.014
2,GGAGUGGAUACUAUACAACCUACUACCACA,0.113 ± 0.0097
3,GGAGAGGAUACUAUAGAACCUACUACCUGA,0.0217 ± 0.005
4,GGAGUGGAUACUAUACAACCUACUACCCCA,0.0956 ± 0.016
5,GGAGACGAUACUAUACAACCUACUAACUCA,0.0612 ± 0.016
6,GGAGAGGAUACUAUACAACCUACUACCCCA,0.119 ± 0.02
7,GGAGACGAUACUAUACAACCUACUAACCUCA,0.194 ± 0.02
8,GGAGUGGAUACAAUACAACCUACUACCACA,0.111 ± 0.0093
9,GGAGAGGAUACUAACAACCUACUACCUCA,0.181 ± 0.013
10,GGAGACGAAACUAUACAUCCUACUACCUCA,0.255 ± 0.026
11,GGAGACGAUACUAUUACAACCUACUACCUCA,0.172 ± 0.011
12,GGAGACCAUACUAUACAACCUACUAACUCA,0.0993 ± 0.021
13,GGAGUGGAUACUAUACAACUACUACCUCA,0.0608 ± 0.0047
14,GGAGACGAUACUAAACAACCUACUACCUGA,0.124 ± 0.02
15,GGAGACCAAACAAUACAACCUACUACCUCA,0.0678 ± 0.024
16,GGAGUGGUUACUAUACAAGCUACUACCUCA,0.213 ± 0.016
17,GGAGACCUAUGUAAUACAACCUACUACCUCA,0.0179 ± 0.0049
18,GGAGAGGAUACUUACAACCUACUACCUCA,0.125 ± 0.012
19,GGAGACGAUACUAUACUACCUACUACCUGA,0.167 ± 0.021
20,GGAGAGGAUAGUAUACUACCUACUACCUCA,0.0295 ± 0.0076

row,Sequence,pre-steady-state target cleavage rate
1,GGAGAGGAUACUAUACAAGCUACUACCACA,0.243 ± 0.019
2,GGAGACGAUAUUAUACAACCUACUACCUCA,0.214 ± 0.013
3,GGAGACGUUACUAUACAACCUACUACCUGA,0.102 ± 0.016
4,GGAGAGGAUACUAUACAACCUACUACUCA,0.109 ± 0.017
5,GGAGACCAUACUUUACAACCUACUACCUCA,0.168 ± 0.014
6,GGAGACCUUACUAUACAACCUAUUACCUCA,0.226 ± 0.019
7,GGAGACCAUACUAUACAACCUACUACCUCCA,0.137 ± 0.018
8,GGAGACGAUAGUAAACAACCUACUACCUCA,0.134 ± 0.01
9,GGAGAGGAUACUAUACAACCUACUACGUGA,0.0154 ± 0.004
10,GGAGAGGAUACUAUUCAACCUACAACCUCA,0.0909 ± 0.01
11,GGAGAGCAUACUAUACAACCUACUACCACA,0.158 ± 0.018
12,GGAGACGUUACUAUACAACCUUCUACCUCA,0.00861 ± 0.0028
13,GGAGUGGUUACUAUACAACCUACUACCUGA,0.0722 ± 0.01
14,GGAGAGGUAUACUAUACAACCUACUACCUCA,0.111 ± 0.0086
15,GGAGAGGAUACUAUACAUCCUACUACCUGA,0.00529 ± 0.0032
16,GGAGACGUUACUAUACAACCUACUACCACA,0.191 ± 0.016
17,GGAGAGGAUACUAUACAACCCACUACCUCA,0.0214 ± 0.0051
18,GGAGACCAUACUAUAGCAACCUACUACCUCA,0.191 ± 0.016
19,GGAGACCUAUCUAUACAACGUACUACCACA,0.0153 ± 0.0035
20,GGAGACCUAAGUUUACAACCUACUACCUCA,0.0168 ± 0.0041

# Tested on: EfPiwi piRISC loaded with piRNA #1 (26 nt)
# Experiment: pre-steady-state target cleavage rate (min^-1); auxiliary factor: 500 nM Ephydatia muelleri Gtsf1; guide: piRNA #1 5'p-UGAGGUAGUAGGUUGUAUAGUAUCCA; MIWI and MILI are mouse PIWI proteins and EfPiwi is from a freshwater sponge; tags in brackets are library labels; higher = faster piRNA-guided slicing of the target
# Settings: not given
# In short: as §1
row,Sequence,pre-steady-state target cleavage rate
1,GGAGACCUUACUAUACCACCUACUACCUCA,0.006 ± 0.003
2,GGAGUGGAUACUAUACAACCUACUACCACA,0.00561 ± 0.0019
3,GGAGAGGAUACUAUAGAACCUACUACCUGA,0.00264 ± 0.0017
4,GGAGUGGAUACUAUACAACCUACUACCCCA,0.00727 ± 0.0025
5,GGAGACGAUACUAUACAACCUACUAACUCA,0.00467 ± 0.0021
6,GGAGAGGAUACUAUACAACCUACUACCCCA,0.00713 ± 0.0022
7,GGAGACGAUACUAUACAACCUACUAACCUCA,0.0059 ± 0.0019
8,GGAGUGGAUACAAUACAACCUACUACCACA,0.00323 ± 0.0018
9,GGAGAGGAUACUAACAACCUACUACCUCA,0.00812 ± 0.0046
10,GGAGACGAAACUAUACAUCCUACUACCUCA,0.00655 ± 0.0027
11,GGAGACGAUACUAUUACAACCUACUACCUCA,0.0508 ± 0.019
12,GGAGACCAUACUAUACAACCUACUAACUCA,0.00957 ± 0.0048
13,GGAGUGGAUACUAUACAACUACUACCUCA,0.00835 ± 0.0039
14,GGAGACGAUACUAAACAACCUACUACCUGA,0.00288 ± 0.0022
15,GGAGACCAAACAAUACAACCUACUACCUCA,0.00594 ± 0.0054
16,GGAGUGGUUACUAUACAAGCUACUACCUCA,0.00582 ± 0.0018
17,GGAGACCUAUGUAAUACAACCUACUACCUCA,0.00412 ± 0.0028
18,GGAGAGGAUACUUACAACCUACUACCUCA,0.00543 ± 0.0036
19,GGAGACGAUACUAUACUACCUACUACCUGA,0.00446 ± 0.0021
20,GGAGAGGAUAGUAUACUACCUACUACCUCA,0.00274 ± 0.0027

row,Sequence,pre-steady-state target cleavage rate
1,GGAGAGGAUACUAUACAAGCUACUACCACA,0.00317 ± 0.0019
2,GGAGACGAUAUUAUACAACCUACUACCUCA,0.00616 ± 0.0034
3,GGAGACGUUACUAUACAACCUACUACCUGA,0.00573 ± 0.0022
4,GGAGAGGAUACUAUACAACCUACUACUCA,0.00563 ± 0.0029
5,GGAGACCAUACUUUACAACCUACUACCUCA,0.017 ± 0.0071
6,GGAGACCUUACUAUACAACCUAUUACCUCA,0.0052 ± 0.0025
7,GGAGACCAUACUAUACAACCUACUACCUCCA,0.0119 ± 0.0039
8,GGAGACGAUAGUAAACAACCUACUACCUCA,0.00554 ± 0.004
9,GGAGAGGAUACUAUACAACCUACUACGUGA,0.00416 ± 0.0019
10,GGAGAGGAUACUAUUCAACCUACAACCUCA,0.00238 ± 0.0017
11,GGAGAGCAUACUAUACAACCUACUACCACA,0.00318 ± 0.0021
12,GGAGACGUUACUAUACAACCUUCUACCUCA,0.00871 ± 0.0043
13,GGAGUGGUUACUAUACAACCUACUACCUGA,0.00386 ± 0.0014
14,GGAGAGGUAUACUAUACAACCUACUACCUCA,0.0588 ± 0.023
15,GGAGAGGAUACUAUACAUCCUACUACCUGA,0.00462 ± 0.002
16,GGAGACGUUACUAUACAACCUACUACCACA,0.00242 ± 0.0022
17,GGAGAGGAUACUAUACAACCCACUACCUCA,0.00601 ± 0.0024
18,GGAGACCAUACUAUAGCAACCUACUACCUCA,0.00736 ± 0.0044
19,GGAGACCUAUCUAUACAACGUACUACCACA,0.00343 ± 0.0031
20,GGAGACCUAAGUUUACAACCUACUACCUCA,0.00645 ± 0.0046
